Measured values taken from PubChem BioAssay (NCI).
Compounds without any hit were thinned out: in the full panel of roughly 83,000, 20% have a hit.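 96-well plates, one dose, 48 hours. Percent growth reported; active if below 10.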 A number with no mark means an inactive call. Activity calls are given as the source filed them.

test system: MALME-3M melanoma; test: NCI-60 one-dose screen, 48 h (100 = growth as untreated, 0 = no growth, -100 = all killed); conditions: 10 µM unless noted

SMILES	growth
C=CCn1c(SCC(=O)Nc2ccc(C(=O)/C=C/c3ccc(OC)cc3)cc2)nnc1-c1ccccc1	88.2%
COc1cc2ncnc(Nc3ccc(F)c(Cl)c3)c2cc1OCC(=O)N1CCN(c2ccc(F)cc2)CC1	92.2%
Cc1ccc2nc(Cl)c(Cn3nnnc3SCc3ccccc3)cc2c1	114%
CN1CCN(CCOc2ccc(-c3cnc4c(-c5ccc(C(F)(F)F)cc5)cnn4c3)cc2)CC1	50.4%
C/C(C=O)=C\c1ccc2c(c1)OCO2	127%
Cc1ccc(O)c(NC(=O)c2ccc(CNc3ccnc(C(F)(F)F)c3)cc2)c1	59.9%
O=C1/C(=C/c2ccc(C(F)(F)F)cc2)COc2ccc(O)c(O)c21	23.6%
O=C(N/N=C/c1ccc(O)cc1O)c1ccc(Nc2ccnc(C(F)(F)F)c2)cc1	46.6%
O=c1[nH]c(-c2ccc(Cl)cc2)cn1-c1ccc(-n2cc(-c3ccc(Cl)cc3)[nH]c2=O)cc1	97.9%
CC1O[C@@H]2C[C@@](O)([C@H]1O)n1c3ccccc3c3c4c(c5c6ccccc6n2c5c31)C(=O)NC4=O (some centres not stated)	50.3%
COC1=CC(c2ccc[nH]2)=N/C1=C\c1[nH]c(C)c(CC(=O)OCc2ccccc2)c1C	-67.9% (active)
NC(=O)c1ccc(NC(=O)c2oc3ccccc3c2-c2cnn(-c3ccccc3)c2)cc1	-7.76% [50 µM] (active)
CCOC(=O)N1CCN(S(=O)(=O)c2oc(-c3ccc(Cl)cc3)nc2C#N)CC1	79.8%
Cc1nn(-c2ccccc2)c(N2CCCCC2)c1/C=N/NC(=O)Cn1c(=O)sc2ccccc21	101%
CN(C)c1ccc(C(=NO)c2ccc(N(C)C)cc2)cc1	29.8%
Clc1ccc(-c2nc(-c3c[nH]c4ncccc34)cs2)cc1	73% [100 µM]
COc1ccc(C(c2cc(OC)c(OC)c(OC)c2)N2CCCC2)cc1 (configuration not stated)	85.3%
COc1cccc(C(=O)OCC(O)C(=O)NC23CC4CC(CC(C4)C2)C3)c1 (configuration not stated)	99.1%
C=CC(=O)N1CCN(c2ccc3cccc(NC(=O)c4cnc(C)cn4)c3n2)CC1	30.5%

SMILES	growth
CCOC(=O)c1c(C)c2c(n1C)CSc1cc(S(=O)(=O)c3ccccc3)c(=O)[nH]c1-2	73.2% [100 µM]
CCCCCCCCNc1cc2c3c(c1)CCCN3CCC2	48.5%
COc1ccc(OC)c(-c2cn3nc(-c4c[nH]c5ccc(Br)cc45)sc3n2)c1	52.2%
CS(=O)(=O)Nc1cc(-c2ccc3ncnc(Nc4ccc5c(cnn5Cc5cccnc5)c4)c3c2)cnc1Cl	5.01% (active)
C=CCN=C(N)SCCCCCCSC(N)=NCC=C	98.7%
COc1cc(C2C3=C(COC3=O)N(CCO)c3cc4c(cc32)OCCO4)cc(OC)c1OC (configuration not stated)	53.7%
COc1ccc2[nH]cc(-c3nc(-c4cn(C)c5ccncc45)cs3)c2c1	86.9%
COc1cccc(NC(=O)c2cccc(C3CCc4c(cc(OC)c(OC)c4OC)O3)c2)c1 (configuration not stated)	72.7%
Cn1c(O)c(C(/C=C/c2ccccc2)=Nc2ccccc2N)c(=O)n(C)c1=O	118%
CC1=C(C(=O)n2c3ccccc3c3ccccc32)C(c2cccc([N+](=O)[O-])c2)C(C(=O)n2c3ccccc3c3ccccc32)=C(C)N1	88.9%
O=C(O)c1cn(C2CC2)c2cc(N3CCN(C(=O)N/N=C/c4ccccc4)CC3)c(F)cc2c1=O	92.9%
CC1(C)CCC(S(=O)(=O)c2ccc3c(c2)/C(=N\O)c2cc(S(=O)(=O)N4CCN(c5ccc(F)cc5O)CC4)ccc2-3)CC1	-70.5% (active)
Cc1ccc(C)n1/C=C/n1c(C)ccc1C	117%
CCOC(=O)C(=Cc1cccc(C#N)c1)C(=O)OCC	49.9%
COc1cc(-c2nc(NC(C)=O)sc2-c2ccnc(NCCNS(=O)(=O)c3ccccc3)n2)ccc1Cl	27.9%
CCN1CCN(CC(=O)Nc2nc3ccc(NCc4ccc(Br)cc4)cc3s2)CC1	-68.2% (active)
C/C(=N\Nc1nc(C)cs1)c1cc2ccccc2o1	93.8%
COc1ccccc1-n1c(-c2cc(O)ccc2C)cn2c3c(=O)[nH]c(=O)n(C)c3nc12	89.9%
